Measurements: PubChem BioAssay AID1347076 (National Center for Advancing Translational Sciences (NCATS), 2019)
The campaign covered roughly 400,000 compounds. About 13,000 (3.2%) were called active. Not shown: some 18% with an inconclusive outcome. Calls follow the shape of the dose curve; as a rule, active = well fitted cell-killing curve with a large enough effect; inconclusive = small, poorly fitted or top-dose-only effect, or effect the other way; inactive = flat fitted curve, though single readings scatter. Shown is part of a subset that was picked to be rich in actives. Where a call stands in place of a potency, no number is given.

Test: qHTS assay for MDR1-selective chemotherapeutics: Primary screen using the drug-selected MDR subline cells KB-V1; also: nearly all actives have a fitted effect of over 60% in size
Details: KB-V1 MDR cells viability, CellTiter-Glo, 72 h; series mostly up to 46.1 µM
In short: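 Readout: CellTiter-Glo luminescence, 10 min after addition. Cells: KB-V1 MDR subline, 72 h at 37 degrees C with compound. Analysis: corrected, normalized data fitted to concentration-effect curves.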
Potency is read from the fitted curve at half-maximal effect.

| Structure (SMILES) | Potency |
| --- | --- |
| Cc1ccc(S(=O)(=O)N2CC3C(=O)C[C@@H](c4ccccc4Cl)N(S(=O)(=O)c4ccc(C)cc4)C3CC2c2ccccc2)cc1 (stereo not given in full) | inactive |
| COc1ccc2c(c1)CCc1cn3ncc(C#N)c3nc1-2 | 1.3 µM (active) |
| O=C1c2ccccc2C(=O)c2c1cccc2N1CCN(C/C=C/c2ccccc2)CC1 | inactive |
| O=C(Cn1nnc(-c2ccccc2)n1)NC(=O)NC1CCCC1 | inactive |
| O=C(NC(=O)c1ccccc1)Nc1ccccc1O | inactive |
| Cc1ccc2[nH]c(=O)c(CN(CCCN(C)C)C(=O)Nc3cccc(Cl)c3)cc2c1 | 18.4 µM (active) |
| Nc1cc(=O)n(Cc2ccccc2)c(=O)n1Cc1ccccc1 | 18.4 µM (active) |
| COc1ccc(C2=NN(C(C)=O)C(c3ccccc3)C2)cc1 (stereo not given) | inactive |
| C[C@H]1CN([C@@H](C)CO)C(=O)c2cc(-c3cccc(F)c3)cnc2O[C@@H]1CN(C)S(C)(=O)=O | inactive |
| COc1ccc2c(c1)CCc1c(C(=O)N3CCCC3)noc1-2 | inactive |
| COc1cccc(CNC(=O)CCC(=O)N2CC3CCCN3c3ccccc32)c1 (stereo not given) | inactive |
| O=C(NNC(=O)c1ccc(Cl)nc1)c1ccc(Br)cc1 | inactive |
| O=C(Nc1nnc(CCc2ccccc2)s1)C1CCCO1 (stereo not given) | inactive |
| CC1C(=O)N(Cc2cn(CC3CCCCC3)nn2)CCS(=O)(=O)N1Cc1ccc(-c2cccc(N(C)C)c2)cc1 (stereo not given) | inactive |
| CCN(C(=O)Nc1cccc2ccccc12)c1ccccc1 | inactive |
| Cc1csc(SCC(=O)Nc2ccc(C)c(S(=O)(=O)N(C)C)c2)n1 | inactive |
| CNC(=S)N/N=C/c1cn(Cc2ccc(C)cc2)c2ccccc12 | 16.4 µM (active) |
| Cc1ccccc1N1CCN(CCCOc2ccc3c(C)cc(=O)oc3c2)CC1 | 11.2 µM (active) |
| CN(C)CCN1CCN(c2cc(-c3cccc(Cl)c3)nc3ccnn23)CC1 | inactive |
| COc1ccc(NC(C(=O)Nc2cccc(C(C)=O)c2)c2ccccc2)cc1 (stereo not given) | 4.61 µM (active) |
| C[C@H](CO)N1C[C@H](C)[C@@H](CN(C)Cc2ccc3c(c2)OCO3)OCc2cnnn2CCCC1=O | inactive |
| CCOC(=O)[C@]12CCC=C1N(Cc1cccc3ccccc13)C(=O)[C@H](CC(=O)NCc1cccc(C(F)(F)F)c1)C2 | 20.6 µM (active) |
| CN1CC(c2ccccc2)C2(COc3ccccc3C2=O)C12C(=O)Nc1ccccc12 (stereo not given) | 20.6 µM (active) |
| O=C(NCC1CCCO1)c1ccc2ccccc2n1 (stereo not given) | inactive |

| Structure (SMILES) | Potency |
| --- | --- |
| O=c1[nH][nH]c2c1[C@H](c1ccc(Cl)cc1)O[C@H](CCc1ccccc1)C2 | inactive |
| COC(=O)c1ccc(C2C(C(=O)Nc3ccccc3)=C(C)Nc3nc4ccccc4n32)cc1 (stereo not given) | inactive |
| O=C(CCNC(=O)c1ccc(Br)cc1)NCC(c1ccco1)N1CCCCC1 (stereo not given) | inactive |
| CCCS(=O)(=O)NC(=O)C1(C)CCCN(C(=O)c2cc(C)on2)C1 (stereo not given) | inactive |
| OCCC#Cc1ccc(N2C(c3ccsc3)=Cc3ccc(F)cc3C2c2c[nH]c3ccccc23)cc1 (stereo not given) | inactive |
| CC1CCN(c2nc3ccc(C(=O)N4CCN(c5ccccc5)CC4)cc3s2)CC1 | inactive |
| COc1ccc(NC(=O)c2cc(=O)[nH]c3ccccc23)cc1S(=O)(=O)N1CCOCC1 | inactive |
| O=c1c2ccccc2nc(N/N=C/c2ccccc2)n1O | inactive |
| CC1(C(=O)NS(=O)(=O)Cc2cccc(Cl)c2)CCN1C(=O)Cc1ccc(Cl)cc1Cl (stereo not given) | inactive |
| Cc1nccn1-c1ccc(NC(=O)[C@H]2O[C@@H](n3cnc4c(N)ncnc43)[C@H](O)[C@@H]2O)cc1 | inactive |
| CCCCC(CCCC)c1ccc(C=Nc2ccc(/C=C/c3ccnc4ccccc34)cc2)cc1 | inactive |
| CCOC(=O)c1c(NC(=O)CSc2cn(CC)c3ccccc23)sc2c1CCC2 | inactive |
| CC(C)c1cc(C(N)=O)c(NC(=O)c2cccc(COc3ccc(Br)cc3)c2)s1 | 20.6 µM (active) |
| CC(=O)Nc1ccc(Nc2cc(C)nc(Nc3ccc(NC(C)=O)cc3)n2)cc1 | inactive |
| CSc1ccc(CN2CCC2(C)C(=O)NCc2ccccc2Br)cc1 (stereo not given) | inactive |
| COCCNC(=O)CSc1nc(N)c(NC(=O)c2ccco2)c(=O)[nH]1 | inactive |
| Cc1ccc(C(=O)Nc2ccc(OCc3cc(=O)n4c5c(sc4n3)CCCC5)cc2)cc1 | inactive |
| COc1ccc2c(c1)CCc1c(C(=O)Nc3cc(C)ccc3O)noc1-2 | inactive |
| Cc1nn(-c2ccc(F)cc2)c(-n2cccc2)c1C(=O)N1CCN(c2ccccc2)CC1 | 20.6 µM (active) |
| CCOC(=O)N1CCN(C(=O)c2ccccc2N(Cc2ccccc2)S(=O)(=O)c2ccc(OC)cc2)CC1 | 20.6 µM (active) |
| CC1(C)OC(=O)C2=C(C[C@@H](C3CC3)O[C@H]2CCc2cccc(Cl)c2)O1 | inactive |
| O=C(COc1ccc2oc3c(c2c1)CCCC3)Nc1ccccn1 | inactive |
| O=C(OCC(=O)N1CCCCCC1)c1cccc(Cl)c1Cl | inactive |
| C/C(COc1ccccc1)=N\NC(=O)c1nnn(-c2nonc2N)c1-c1ccc(C)cc1 | inactive |

| Structure (SMILES) | Potency |
| --- | --- |
| O=CNc1cc(-c2ccc(C(=O)N3CCOCC3)cc2)cn2c(-c3ccc(F)cc3)cnc12 | inactive |
| CCOc1ccccc1NC(=O)Cc1cccs1 | inactive |
| OC(c1ccc(Cl)cc1)c1ncc(-c2ccc(Cl)cc2)[nH]1 (stereo not given) | inactive |
| COCCn1c(SCC(=O)Nc2cc(OC)ccc2OC)nc2c(c1=O)SC(C)C2 (stereo not given) | inactive |
| CC(OC(=O)c1ccc([N+](=O)[O-])cc1)C(=O)NCC1CCCCC1 (stereo not given) | inactive |
| COc1ccccc1N(CC(=O)Nc1ccccc1C(=O)N1CCCC1)S(C)(=O)=O | inactive |
| O=C(CSc1nnc(-c2ccco2)n1Cc1ccccc1)NC(=O)NCc1ccco1 | 20.6 µM (active) |
| Cc1ccc(NC(=O)Cn2sc3ccccc3c2=O)cc1 | inactive |
| O=C(Nc1cccc(-c2nnc(-c3ccccc3)o2)c1)C1CCCO1 (stereo not given) | inactive |
| O=C(NC1CCCCC1)C(c1cc2ccccc2o1)n1c(=O)c(-c2ccco2)nc2ccccc21 (stereo not given) | inactive |
| Cc1nnc(SC(C)C(=O)c2c[nH]c3ccccc23)n1C1CC1 (stereo not given) | inactive |
| COc1cccc(C(=O)NC2(C(F)(F)F)C(=O)Nc3c2c(=O)[nH]c(=O)n3-c2ccc(C)cc2)c1 (stereo not given) | inactive |
| O=C(COC(=O)CCc1c[nH]c2ccccc12)Nc1cccc(Cl)c1 | inactive |
| CC(Nc1ccc(-c2nc(-c3ccco3)no2)cc1[N+](=O)[O-])c1ccccc1 (stereo not given) | inactive |
| CCOc1ccccc1NC(=O)Cn1nnc(C(=O)Nc2ccc(C)c(C)c2)c1N | inactive |
| CCn1c(SCC(=O)Nc2ccc3c(c2)OCCO3)nc2c(c1=O)SC(C)C2 (stereo not given) | 4.11 µM (active) |
| O=C1CCC(C(=O)OCC(=O)Nc2ccc(OC(F)F)cc2)=NN1 | inactive |
| O=C(NCCc1csc(-c2ccccc2)n1)c1ccccc1F | 20.6 µM (active) |
| Cc1ccccc1Cn1nc(C)c(NC(=O)c2cc(-c3ccc(F)cc3)on2)c1C | inactive |
| CS(=O)(=O)N1CCCCC1c1cc(C(=O)NCc2ccccc2)no1 (stereo not given) | inactive |
| O=[N+]([O-])c1ccc(/C=C/c2ccc3cccnc3c2)cc1 | inactive |
| C[C@@H]1CN([C@@H](C)CO)C(=O)CCCn2cc(nn2)CO[C@H]1CN(C)S(=O)(=O)c1ccc(-n2cccn2)cc1 | inactive |
| COc1ccc(CCNc2nc(-c3ccc(F)cc3)cc(C(F)(F)F)n2)cc1OC | inactive |
| Cc1ccc(S(=O)(=O)N2CCN(C(=O)CCC(=O)NC3CCCc4ccccc43)CC2)cc1 (stereo not given) | 23.1 µM (active) |

| Structure (SMILES) | Potency |
| --- | --- |
| COc1ccc(C(=O)NCC[N+](C)(C)C)cc1 | inactive |
| O=c1c(-c2cccc(Cl)c2)c[nH]n1-c1ccccc1 | inactive |
| CSc1ncccc1C(=O)N1CCCC(CCC(=O)NCc2ccccc2F)C1 (stereo not given) | inactive |
| Cc1cc(N2CCN(S(=O)(=O)c3ccc(C)c(C)c3)CC2)c2ccccc2n1 | 3.26 µM (active) |
| Cc1ccc(NC(=O)CNCc2ccccn2)cc1S(=O)(=O)N(C)C | inactive |
| Cc1cc(C(=O)CSc2nc(N)cc(=O)[nH]2)c(C)n1CCc1ccc(Cl)cc1 | inactive |
| O=C(CCNC(=O)c1ccccc1Cl)NCc1ccco1 | inactive |
| COc1cc(C)c(C)cc1S(=O)(=O)N1CCCc2ccccc21 | inactive |
| Cc1ccc(S(=O)(=O)N(Cc2cc3ccccc3[nH]c2=O)CC2CCCO2)cc1 (stereo not given) | inactive |
| O=C(COC(=O)CCc1ccc(S(=O)(=O)N2CCOCC2)cc1)Nc1cccc(Cl)c1 | inactive |
| CCCCNC(=O)CSc1nc2ccc(NC(=O)CSc3nnc(COc4ccccc4C)n3C)cc2s1 | inactive |
| Cc1nc2ccccc2nc1CC(O)(c1ccccc1)c1ccccc1 | inactive |
| Cn1c(=O)c2c(-c3ccccc3Br)n(Cc3ccccc3)cc2n(C)c1=O | inactive |
| O=c1c(NCc2cccs2)nccn1-c1ccccc1 | inactive |
| CN(c1ccccc1)S(=O)(=O)c1cc(C(=O)Nc2nc3ccccc3[nH]2)ccc1Cl | 3.66 µM (active) |
| O=C(CCl)NNc1nc(-c2ccccc2)c2cc(Cl)ccc2n1 | inactive |
| O=C(NCC1CCCO1)c1cc2c([nH]c3ccccc32)c(-c2ccc(F)cc2)n1 (stereo not given) | 11.6 µM (active) |
| COc1ccc(NC(=O)N2CCCC(c3nc(-c4ccc(F)cc4)no3)C2)cc1 (stereo not given) | inactive |
| CSc1ncccc1C(=O)N1CCCC(Nc2ccc(F)c(F)c2)C1 (stereo not given) | inactive |
| CC12CCC(C(=O)N(c3cccc(Cl)c3)C1=O)C2(C)C (stereo not given) | inactive |
| COc1ccc(C)cc1NC(=O)NCc1ccccn1 | inactive |
| O=c1c2c(nc3n1CCCCC3)sc1c(O)cccc12 | inactive |
| CN(C)c1ccc(/C=C2\C=Cc3ccccc32)cc1Br | inactive |
